Some test systems named below: RPMI-8226 leukemia; OVCAR-8 ovarian; OVCAR-5 ovarian; OVCAR-4 ovarian; SK-OV-3 ovarian; IGROV1 ovarian; OVCAR-3 ovarian; HS 578T breast; NCI/ADR-RES ovarian; T-47D breast.
Holding throughout (assay): NCI-60 one-dose screen, 48 h (100 = growth as untreated, 0 = no growth, -100 = all killed)
Holding throughout (details): 10 µM unless noted

This is part of a sample that, as a whole, favours compounds with a hit. Of some 83,000 tested, about 20% had one in any assay.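 Percent growth is the endpoint: 0 to 100 indicates growth inhibition (40 means 60% inhibition), 0 means no net growth, and negative values indicate cell death.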 Unmarked numbers belong to inactive results. Activity calls are given as the source filed them. Rule for the calls: active = growth percent below 10; inactive = the rest.

For `CC1CCCN(CCCCCOc2ccc3oc4ccccc4c(=O)c3c2)C1` (stereo not given), the growth in the test on RPMI-8226 leukemia is 50.7%; in the test with OVCAR-8 ovarian it was 77.5%; in the test on OVCAR-5 ovarian, 79.4%; with OVCAR-4 ovarian it was 83.1%; in the test with SK-OV-3 ovarian, 99.7%; with IGROV1 ovarian it was 67.3%. The growth is 77.9% in the test with OVCAR-3 ovarian, 77.8% in the test with HS 578T breast, 73.3% in the test with NCI/ADR-RES ovarian and 65.4% with T-47D breast.
For `O=C(O)CCNC1CCCCC1`, the growth in the test with RPMI-8226 leukemia was 96.3%; with OVCAR-8 ovarian, 99.9%; in the test on OVCAR-5 ovarian, 86%; in the test with OVCAR-4 ovarian it was 103%; with SK-OV-3 ovarian, 101%; in the test with IGROV1 ovarian, 105%. The growth was 108% with OVCAR-3 ovarian, 96.6% in the test with HS 578T breast, 93.1% with NCI/ADR-RES ovarian and 104% in the test on T-47D breast.
Take `CC(C)Cc1cc(CNC(=O)C2[C@H]3CN(C(=O)c4ccccc4)C[C@@H]23)nn1-c1ccccc1` (stereo not given in full): the growth was 84.7% in the test on RPMI-8226 leukemia; 77.9% with OVCAR-8 ovarian; 97.9% in the test on OVCAR-5 ovarian; 104% in the test on OVCAR-4 ovarian; 76.8% with SK-OV-3 ovarian; 107% with IGROV1 ovarian. Further, the growth was 100% in the test with OVCAR-3 ovarian, 97.9% with HS 578T breast, 93.8% with NCI/ADR-RES ovarian and 74.2% in the test with T-47D breast.
Regarding `Cc1cc(C)c2nc(Nc3nc(C)c(C)c(=O)[nH]3)nc(C)c2c1`, the growth in the test with RPMI-8226 leukemia was -17.1% (active); in the test with OVCAR-8 ovarian it was 15.5%; in the test with OVCAR-5 ovarian, 48.8%; in the test with OVCAR-4 ovarian it was 20.8%; in the test with SK-OV-3 ovarian, 7.87% (active); in the test on IGROV1 ovarian, 9.55% (active). In addition, the growth is 5.78% (active) in the test with OVCAR-3 ovarian, 21.2% with HS 578T breast, 40.8% in the test with NCI/ADR-RES ovarian and 18.9% in the test with T-47D breast.
Take `CCSc1nc(Cl)c(C#N)c(-c2ccc(F)cc2)n1`: the growth was 88.3% in the test with RPMI-8226 leukemia; 90.2% in the test on OVCAR-8 ovarian; 97.7% with OVCAR-5 ovarian; 97.8% with OVCAR-4 ovarian; 99.7% with SK-OV-3 ovarian; 98.9% in the test on IGROV1 ovarian. Also, the growth was 98% in the test with OVCAR-3 ovarian, 91.6% in the test on HS 578T breast, 102% in the test with NCI/ADR-RES ovarian and 90% in the test with T-47D breast.
In the case of `O=[N+]([O-])c1ccc(N=Nc2c(O)c(N=Nc3cc([N+](=O)[O-])cc([N+](=O)[O-])c3O)cc(N=Nc3cc(S(=O)(=O)O)cc4cc(S(=O)(=O)O)cc(O)c34)c2O)cc1`, the growth with RPMI-8226 leukemia is 102%; in the test with OVCAR-8 ovarian, 108%; with OVCAR-5 ovarian it was 104%; with OVCAR-4 ovarian, 98.4%; in the test with SK-OV-3 ovarian, 96.2%; with IGROV1 ovarian, 108%. In addition, the growth in the test with OVCAR-3 ovarian is 104%; in the test with HS 578T breast, 101%; in the test with NCI/ADR-RES ovarian it was 103%; in the test with T-47D breast it was 109%.
With `COC(=O)c1ccc2c(c1)n(Cc1ccc3ccccc3c1)c[n+]2Cc1ccc2ccccc2c1`, the growth is -5.06% (active) in the test with RPMI-8226 leukemia; 52.9% in the test on OVCAR-8 ovarian; 55.6% in the test with OVCAR-5 ovarian; 35.5% in the test with OVCAR-4 ovarian; 75.5% with SK-OV-3 ovarian; 4.97% (active) in the test on IGROV1 ovarian. Moreover, the growth in the test on OVCAR-3 ovarian is 15.6%; in the test with HS 578T breast, 67.6%; in the test with NCI/ADR-RES ovarian, 101%; in the test with T-47D breast, 0.0638% (active).
For the compound `C=C(C)[C@@H]1CC[C@]2(C(N)=O)CC[C@]3(C)[C@H](CC[C@@H]4[C@@]5(C)CCCNC(C)(C)[C@@H]5CC[C@]43C)[C@@H]12`, the growth was 13.5% in the test with RPMI-8226 leukemia; 82.1% in the test with OVCAR-8 ovarian; 82.9% in the test on OVCAR-5 ovarian; 83.6% in the test on OVCAR-4 ovarian; 87.5% in the test with SK-OV-3 ovarian; 84.2% with IGROV1 ovarian. Also, the growth with OVCAR-3 ovarian is 88.8%; in the test with HS 578T breast, 74.9%; in the test with NCI/ADR-RES ovarian it was 84.6%; in the test with T-47D breast it was 55.9%.
Regarding `C=C1C(=O)O[C@H]2[C@H]1CC/C(COC(=O)NCc1nc3ccccc3[nH]1)=C\CC[C@@]1(C)O[C@@H]21`, the growth in the test on RPMI-8226 leukemia is 34.7%; in the test with OVCAR-8 ovarian, 93.6%; in the test on OVCAR-5 ovarian, 130%; in the test with OVCAR-4 ovarian, 82.7%; with SK-OV-3 ovarian it was 101%; in the test with IGROV1 ovarian, 62.7%. Also, the growth in the test with OVCAR-3 ovarian is 22%; with HS 578T breast, 102%; with NCI/ADR-RES ovarian, 99.4%; in the test with T-47D breast it was 43.4%.
Turning to `C=C1C(=O)O[C@H]2[C@H]1CC/C(COC(=O)/C=C/c1cccnc1)=C\CC[C@@]1(C)O[C@@H]21`, the growth in the test with RPMI-8226 leukemia is 2.83% (active); in the test with OVCAR-8 ovarian, 40.6%; in the test on OVCAR-5 ovarian, 59.1%; with OVCAR-4 ovarian, 32.4%; in the test on SK-OV-3 ovarian it was 80.2%; in the test on IGROV1 ovarian, 36.7%. For the same compound, the growth in the test with OVCAR-3 ovarian was -6.31% (active); with HS 578T breast it was 62.8%; in the test with NCI/ADR-RES ovarian, 54.5%; with T-47D breast, 23%.
`CN1CCN(CC#CCOC(=O)CNC(=O)[C@]23CCC(C)(C)C[C@H]2C2=CC[C@@H]4[C@@]5(C)CC[C@H](O)C(C)(C)[C@@H]5CC[C@@]4(C)[C@]2(C)CC3)CC1`: the growth with RPMI-8226 leukemia is 76.8%; in the test on OVCAR-8 ovarian, 81.3%; in the test with OVCAR-5 ovarian, 101%; in the test with OVCAR-4 ovarian, 105%; in the test on SK-OV-3 ovarian it was 86.2%; in the test on IGROV1 ovarian it was 90.4%. In addition, the growth was 94.6% in the test on OVCAR-3 ovarian, 95.5% with HS 578T breast, 87.6% in the test on NCI/ADR-RES ovarian and 75.5% with T-47D breast.
Take `Cc1cc(C)n(-c2nc(-c3cccs3)c(C#N)c(=O)[nH]2)n1`: the growth in the test with RPMI-8226 leukemia is 105%; in the test on OVCAR-8 ovarian it was 102%; in the test on OVCAR-5 ovarian, 105%; with OVCAR-4 ovarian, 91.1%; with SK-OV-3 ovarian, 90.9%; in the test on IGROV1 ovarian it was 108%. For the same compound, the growth with OVCAR-3 ovarian was 94.7%; in the test with HS 578T breast it was 106%; with NCI/ADR-RES ovarian it was 85.7%; with T-47D breast, 80.6%.

The values are drawn from PubChem BioAssay (NCI).
